Screening results from PubChem.
AMA1 RON2 block = AMA1-RON2 (P. falciparum) interaction inhibition; AlphaScreen AMA1-biotinylated RON2 peptide binding; Potency, µM (doses to about 58.2 µM), actives largely listed as inhibitors; 0.2% of 360,000 active; AID 720542; note: nearly all actives have a fitted effect of over 45% in size
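AMA1 (3D7) with his tag at 25 nM final met compounds first, then biotinylated RON2 peptide at 25 nM; detection used donor plus acceptor beads, 10 µg/mL apiece, read by AlphaScreen after 30 min at room temperature.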
Cycloheximide cs = affects cycloheximide protein synthesis inhibition readout, counter-screen | max response, % | AID 2314 | cell reporter, cycloheximide protein synthesis inhibition counterscreen | 12% of 300,000 active; in the data active = max response mostly above about 13%, no sharp cut-off; inactive = mostly below about 14%; note: read at 38.3 µM for the half of the compounds with a filed dose
SARS PLP yeast = inhibitors of SARS-CoV papain-like protease in yeast. S. cerevisiae expressing SARS-CoV PLpro, growth rescue. Potency, µM (top dose mostly 32.9 µM), usual class: activators. 0.19% of 330,000 active; calls by dose curve; note: nearly all actives have a fitted effect of over 55% in size
AmpC no deterg = AmpC beta-lactamase inhibition without detergent | P00811 | AmpC nitrocefin hydrolysis, absorbance 480 nm, 0.0001% Triton | Potency, µM (series often up to 57.1 µM), actives largely listed as inhibitors | 0.52% of 330,000 active; note: nearly all actives have a fitted effect of over 20% in size
Target sequence (P00811 whole entry, looked up): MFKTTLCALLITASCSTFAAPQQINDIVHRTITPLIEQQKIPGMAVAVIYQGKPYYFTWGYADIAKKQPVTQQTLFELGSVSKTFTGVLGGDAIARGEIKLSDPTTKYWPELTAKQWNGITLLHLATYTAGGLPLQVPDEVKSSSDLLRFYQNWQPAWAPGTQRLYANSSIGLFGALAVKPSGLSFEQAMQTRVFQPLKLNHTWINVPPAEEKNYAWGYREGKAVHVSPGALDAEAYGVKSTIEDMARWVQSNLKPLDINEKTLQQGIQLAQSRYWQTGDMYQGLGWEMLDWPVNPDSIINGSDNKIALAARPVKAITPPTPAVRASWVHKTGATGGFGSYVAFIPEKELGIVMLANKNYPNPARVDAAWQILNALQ
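20 mM phosphate pH 7.0 + 0.01% (detergent screen) or 0.0001% Triton X-100; 5.3 nM AmpC reagent; cpd preinc 15 min RT; nitrocefin (800 uM stock) to start; A480 q20 s × 4 min; Activity was normalised to no-enzyme and no-compound control wells.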
Shiga inhibitor = Shiga toxin inhibition. Vero cells, Shiga toxin protein synthesis inhibition reporter. inhibition, % at 38.7 µM. 9.2% of 290,000 active. AID 2315; in the data active = inhibition mostly above about 28%, no sharp cut-off; inactive = mostly below about 43%
AmpC detergent = blocks E. coli AmpC beta-lactamase in detergent assay | P00811 | AmpC hydrolysis of nitrocefin, absorbance 480 nm, 0.01% Triton | Potency, µM (highest dose often 114 µM), actives largely listed as inhibitors | 0.041% of 370,000 active; note: nearly all actives have a fitted effect of over 25% in size
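AmpC (5.3 nM in the dispensed reagent) in 20 mM phosphate pH 7.0 with 0.01% (detergent screen) or 0.0001% Triton X-100 was preincubated with compounds for 15 min at room temperature. Nitrocefin was then added from an 800 uM solution, and hydrolysis was followed at 480 nm.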
Of the large screens only hits and unclear results are named; the others gave an inactive call. This excerpt belongs to a sample that is enriched for hits. Unless noted, calls come from the whole dose curve; as a rule, active = well fitted curve in the direction sought with a large enough effect; inconclusive = small, poorly fitted or top-dose-only effect, or another doubt; inactive = no such curve, though single readings can be large; an effect the other way counts as inactive or inconclusive.

CCOc1ccc(NC(=O)Cn2ncc3ccccc32)cc1	Cycloheximide cs 38, Shiga inhibitor 74
COc1ccc(C(=O)O/N=C(\N)Cc2ccc(Cl)cc2)cc1OC	none
CCOc1ccc(NC(=O)CSc2oc(-c3ccco3)nc2S(=O)(=O)c2ccc(C)cc2)cc1	none (no result: AMA1 RON2 block, Cycloheximide cs, SARS PLP yeast, AmpC no deterg, Shiga inhibitor)
CC1CCN(CCCOc2ccc(Cl)cc2Br)CC1	Cycloheximide cs 26, Shiga inhibitor 73
c1ccc(SCc2nc(-c3ccccn3)no2)cc1	Cycloheximide cs 58, Shiga inhibitor 40
CN(C(=O)c1ccc([N+](=O)[O-])cc1)c1ccccc1C(=O)NCc1ccccc1	none
CC(NC(=O)OCc1ccccc1)c1ccccc1 (stereo not given)	none (no result: Cycloheximide cs, SARS PLP yeast, AmpC no deterg, Shiga inhibitor, AmpC detergent)
O=C(N/N=C/c1ccccc1Br)c1ccc(CSc2cccc3cccnc23)cc1	Cycloheximide cs 12.4, AmpC detergent inconclusive
O=Cc1ccccc1OCc1ccc2c(c1)OCO2	Cycloheximide cs 46, Shiga inhibitor 100
CCc1ccc(NC(=O)Cn2c(=O)n(CCCC(=O)NCc3ccccc3Cl)c(=O)c3ccccc32)cc1	none (no result: AMA1 RON2 block, Cycloheximide cs, SARS PLP yeast, AmpC no deterg, Shiga inhibitor)
CC(C)COc1ccc(C(=O)Nc2ccccc2[N+](=O)[O-])cc1	Cycloheximide cs 53, Shiga inhibitor active
CCc1ccc(OCc2cnc(Cl)s2)cc1	Cycloheximide cs 28
CN(C)c1ccc(SC#N)cc1	none
NNc1nc2sc3c(c2c(=O)n1Cc1ccccc1)CCC3	none
C=CCn1c(=O)c(C(=O)Nc2ccccc2C(=O)OCC)c(O)c2ccccc21	AmpC no deterg inconclusive
Cc1ccc(N2C(=O)NC(=O)/C(=C/C=C/c3ccco3)C2=O)cc1	Cycloheximide cs 24.0, Shiga inhibitor 25.8
c1ccc2[nH]c(CCCc3nc4ccccc4[nH]3)nc2c1	none
O=C(NNC(=O)c1cccc2ccccc12)c1cccc(F)c1	none (no result: Cycloheximide cs, SARS PLP yeast, AmpC no deterg, Shiga inhibitor, AmpC detergent)
COCCCNc1nc2ccccc2nc1NS(=O)(=O)c1ccc(C)cc1	none
O=C(O)c1cc2c(ccc3ccccc32)o1	none
Cc1ccc2nc(SCC(=O)c3c[nH]c4ccccc34)[nH]c2c1	Shiga inhibitor 71
Cc1noc(C)c1COc1ccc(C(=O)Nc2ccccn2)cc1	Cycloheximide cs 44, Shiga inhibitor 89
CC(C)(C)C(=O)/C=C/c1ccc(Oc2ccccc2)cc1	Cycloheximide cs 50, Shiga inhibitor 120
O=C(Cn1nnc(-c2ccc3c(c2)OCO3)n1)Nc1ccccc1C(=O)O	Cycloheximide cs 31, Shiga inhibitor 41
CC1SCC(NC(=O)c2cccc(Cl)c2)CS1 (stereo not given)	none
COc1cccc(NC2=C(C#N)C(=O)NC(c3cccc(OC)c3O)S2)c1 (stereo not given)	Cycloheximide cs 19.3
C=C(C)CSc1nc2ccccc2[nH]1	Cycloheximide cs 29, Shiga inhibitor 59
COc1ccc(NC(=O)N(C)C[C@H]2Oc3ccc(NC(=O)Nc4ccc(C(F)(F)F)cc4)cc3C(=O)N([C@H](C)CO)C[C@@H]2C)cc1	none (no result: Cycloheximide cs, Shiga inhibitor, AmpC detergent)
COc1ccc(-c2cn3cc(C)ccc3n2)cc1Br	Cycloheximide cs 40, Shiga inhibitor 59
CN(C)Cc1cc(C(F)(F)F)ccc1C(O)(c1ccccc1)c1ccccc1	none (no result: Cycloheximide cs, SARS PLP yeast, AmpC no deterg, Shiga inhibitor, AmpC detergent)
Cc1cccc(S(=O)(=O)C(C#N)c2nc3ccccc3nc2N2CC(C)OC(C)C2)c1 (stereo not given)	none (no result: SARS PLP yeast, AmpC no deterg)
O=C(CSCc1cccc(Cl)c1)N/N=C/c1ccc(OCC(=O)N2CCCCC2)cc1	Cycloheximide cs 13
O=c1c2cn[nH]c2nc(SCc2ccccc2F)n1-c1ccc(Br)cc1	AmpC no deterg 11µM, AmpC detergent inconclusive
C[C@@H]1CN([C@H](C)CO)C(=O)CCCn2nncc2CO[C@H]1CN(C)C(=O)OCc1ccccc1	none (no result: Cycloheximide cs, SARS PLP yeast, AmpC no deterg, Shiga inhibitor, AmpC detergent)
COc1ccc(-c2csc(NC(=O)c3ccccc3F)n2)cc1	Cycloheximide cs 15, AmpC detergent inconclusive (no result: Shiga inhibitor)
COc1ccc(-n2c(C)c(C(C)=O)c(C(C)=O)c2C)cc1	none
N/C(=N\OC(=O)CCC1CCCCC1)c1cccnc1	Cycloheximide cs 17, Shiga inhibitor 35
C/C(CC(=O)Nc1ccc2c(c1)OCCO2)=N\NC(=O)c1cccc(O)c1	Cycloheximide cs 33, Shiga inhibitor 84
Cn1ccnc1Sc1nc2ccccc2nc1NS(=O)(=O)c1ccccc1	Cycloheximide cs 55.6, Shiga inhibitor 102.5
Cc1cc(NC(=O)c2noc3c2CCCC3)nn1Cc1ccc(Cl)cc1	none
CNc1ccccc(-c2ccc3cc4c(cc3n2)OCO4)c1=O	Cycloheximide cs 66, Shiga inhibitor 59, AmpC detergent inconclusive
C(=N/n1c2ccccc2c2ccccc21)/c1ccco1	AMA1 RON2 block inconclusive
Cc1oc(-c2ccc3c(c2)OCCO3)cc1C(=O)NC(CCC(=O)O)C(=O)O (stereo not given)	Cycloheximide cs 27
N#Cc1cccc(C(Br)S(=O)(=O)c2ccccc2)c1 (stereo not given)	none (no result: Cycloheximide cs, SARS PLP yeast, AmpC no deterg, Shiga inhibitor, AmpC detergent)
CCN(CC)S(=O)(=O)c1cccc(N=Nc2c(O)n(CC)c(=S)n(CC)c2=O)c1	none
NC(=O)c1nsc(C(=O)N(c2ccccc2)C(C(=O)NC2CCCC2)c2cccs2)c1N (stereo not given)	none
c1ccc(-c2noc(CSc3nc4ccccc4o3)n2)cc1	none
O=C(CCS(=O)(=O)c1ccccc1)N1CCOCC1	Cycloheximide cs 31
Cc1cc(C)c(C#N)c(Oc2ccc(F)cc2)n1	none
NC(=O)c1c(NC(=O)c2ccc(F)cc2Cl)sc2c1CCC2	Cycloheximide cs 25, Shiga inhibitor 31
N#C/C(=C\c1ccc(N2CCCC2)c([N+](=O)[O-])c1)c1nc2ccccc2[nH]1	Cycloheximide cs 50, Shiga inhibitor 112
Cc1cccc(-c2onc3ccc(C(=O)/C=C/N(C)C)cc23)c1	none
COc1ccccc1/C=C/C(=O)NC(=S)Nc1ccccn1	Cycloheximide cs 45, Shiga inhibitor 105
COc1ccc([N+](=O)[O-])cc1NC(=O)Cc1ccccc1Cl	none
Cc1ccc(/C=C2/NC(=O)N(Cc3ccccc3)C2=O)s1	Cycloheximide cs 55
COc1cc(C(=O)N/C(=C\c2cn(C)c3ccccc23)C(=O)NCCCO)cc(OC)c1OC	none
c1ccc(CSc2nnc3ccc(-c4ccco4)nn23)nc1	Cycloheximide cs 34.1, Shiga inhibitor 66.7, AmpC detergent inconclusive
CCNC(=S)N/N=C/c1c(C)nn(-c2cccc(Cl)c2)c1Cl	none
O=C(Nc1ccc(-c2nc3ccccc3s2)c(OC(=O)c2ccccc2)c1)c1ccccc1	Cycloheximide cs 30, AmpC detergent inconclusive
Cc1oc2ccc(OCc3ccc(Cl)cc3)cc2c1C(=O)O	Cycloheximide cs 27, Shiga inhibitor 87
